The campaign covered roughly 5,500 compounds. About 2,000 (36%) were called active. About 18% were inconclusive and are not listed. Cut-off read from the data, not from the text of the source: active = normalized growth mostly below about 0.91 (no sharp cut-off); inconclusive = no clear call, values can overlap the other calls; inactive = mostly above about 0.92. Some of the results follow.
Test: chemical genetic growth profiling, strain panel (AID 1159580);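 note: tested at 20 µM; growth read once vehicle control cultures reached saturation at 30 °C; 1 = growth at the plate median or of vehicle wells; lower values mean less growth of the strain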
Details: growth OD

Measured: normalized growth

CCCN1C[C@H](CSC)C[C@@H]2c3cccc4[nH]cc(c34)C[C@H]21
inactive: S. cerevisiae deletion strains, locus YKL009W, strain mrt4, stronger effect = lower value 1.01 | S. cerevisiae deletion strains, locus YKL068W, stronger effect = lower value 1.02 | S. cerevisiae deletion strains, locus YKL085W, strain MDH1 (second series), stronger effect = lower value 1 | S. cerevisiae deletion strains, locus YKL085W, strain MDH1, stronger effect = lower value 1 | S. cerevisiae deletion strains, locus YKL160W, strain elf1, stronger effect = lower value 1.01 | S. cerevisiae deletion strains, locus YKL190W, strain CNB1, stronger effect = lower value 0.995 | S. cerevisiae deletion strains, locus YKR001C, strain vps1, stronger effect = lower value 1.02 | S. cerevisiae deletion strains, locus YKR026C, strain gcn3, stronger effect = lower value 1.02 | S. cerevisiae deletion strains, locus YKR091W, strain srl3, stronger effect = lower value 0.997 | S. cerevisiae deletion strains, locus YLL001W, strain dnm1, stronger effect = lower value 1 | S. cerevisiae deletion strains, locus YLL026W, stronger effect = lower value 1.01 | S. cerevisiae deletion strains, locus YLL041C, strain sdh2, stronger effect = lower value 0.995 | S. cerevisiae deletion strains, locus YLR027C, strain aat2, stronger effect = lower value 1 | S. cerevisiae deletion strains, locus YLR039C, strain RIC1, stronger effect = lower value 1.11 | S. cerevisiae deletion strains, locus YLR058C, strain SHM2, stronger effect = lower value 1.01 | S. cerevisiae deletion strains, locus YLR102C, strain apc9, stronger effect = lower value 1.03 | S. cerevisiae deletion strains, locus YLR113W, strain HOG1, stronger effect = lower value 1.06 | S. cerevisiae deletion strains, locus YLR221C, strain rsa3, stronger effect = lower value 1 | S. cerevisiae deletion strains, locus YLR258W, strain gsy2, stronger effect = lower value 1.01 | S. cerevisiae deletion strains, locus YLR262C, strain YPT6 (second series), stronger effect = lower value 1.07 | S. cerevisiae deletion strains, locus YLR262C, strain YPT6, stronger effect = lower value 1.09 | S. cerevisiae deletion strains, locus YLR268W, strain sec22, stronger effect = lower value 1 | S. cerevisiae deletion strains, locus YLR320W, strain mms22, stronger effect = lower value 0.984 | S. cerevisiae deletion strains, locus YLR330W, strain CHS5, stronger effect = lower value 0.999 | S. cerevisiae deletion strains, locus YLR342W, strain FKS1 (second series), stronger effect = lower value 1.01 | S. cerevisiae deletion strains, locus YLR342W, strain FKS1, stronger effect = lower value 1 | S. cerevisiae deletion strains, locus YLR357W, strain rsc2, stronger effect = lower value 0.982 | S. cerevisiae deletion strains, locus YLR370C, strain arc18, stronger effect = lower value 1.01 | S. cerevisiae deletion strains, locus YLR371W, strain rom2, stronger effect = lower value 1.02 | S. cerevisiae deletion strains, locus YLR384C, strain iki3, stronger effect = lower value 1 | S. cerevisiae deletion strains, locus YLR418C, strain cdc73, stronger effect = lower value 0.985 | S. cerevisiae deletion strains, locus YML016C, strain PPZ1, stronger effect = lower value 0.998 | S. cerevisiae deletion strains, locus YML032C, strain rad52, stronger effect = lower value 1.03 | S. cerevisiae deletion strains, locus YML120C, strain ndi1, stronger effect = lower value 1.02 | S. cerevisiae deletion strains, locus YML124C, strain tub3, stronger effect = lower value 1.02 | S. cerevisiae deletion strains, locus YMR058W, strain fet3, stronger effect = lower value 0.999 | S. cerevisiae deletion strains, locus YMR078C, strain ctf18, stronger effect = lower value 1.03 | S. cerevisiae deletion strains, locus YMR125W, strain sto1, stronger effect = lower value 1.02 | S. cerevisiae deletion strains, locus YMR129W, stronger effect = lower value 1.02 | S. cerevisiae deletion strains, locus YMR205C, strain PFK2, stronger effect = lower value 1.02 | S. cerevisiae deletion strains, locus YMR223W, strain ubp8, stronger effect = lower value 1.02 | S. cerevisiae deletion strains, locus YMR231W, strain pep5, stronger effect = lower value 1.02 | S. cerevisiae deletion strains, locus YMR263W, strain SAP30, stronger effect = lower value 0.979 | S. cerevisiae deletion strains, locus YMR307W, strain GAS1, stronger effect = lower value 1.03 | S. cerevisiae deletion strains, locus YNL067W, strain RPL9B, stronger effect = lower value 0.975 | S. cerevisiae deletion strains, locus YNL071W, strain lat1, stronger effect = lower value 1.02 | S. cerevisiae deletion strains, locus YNL128W, strain TEP1, stronger effect = lower value 0.984 | S. cerevisiae deletion strains, locus YNL153C, strain GIM3, stronger effect = lower value 0.983 | S. cerevisiae deletion strains, locus YNL183C, strain NPR1, stronger effect = lower value 0.991 | S. cerevisiae deletion strains, locus YNL209W, strain ssb2, stronger effect = lower value 1 | S. cerevisiae deletion strains, locus YNL233W, strain BNI4, stronger effect = lower value 0.981 | S. cerevisiae deletion strains, locus YNL248C, strain rpa49, stronger effect = lower value 0.945 | S. cerevisiae deletion strains, locus YNL250W, strain rad50, stronger effect = lower value 1 | S. cerevisiae deletion strains, locus YNL271C, strain bni1, stronger effect = lower value 1.02 | S. cerevisiae deletion strains, locus YNL298W, strain CLA4, stronger effect = lower value 1.02 | S. cerevisiae deletion strains, locus YNL307C, strain MCK1, stronger effect = lower value 1.03 | S. cerevisiae deletion strains, locus YNL322C, strain KRE1 (second series), stronger effect = lower value 1.01 | S. cerevisiae deletion strains, locus YNL322C, strain KRE1, stronger effect = lower value 1 | S. cerevisiae deletion strains, locus YNR049C, strain mso1, stronger effect = lower value 1.01 | S. cerevisiae deletion strains, locus YNR052C, strain pop2, stronger effect = lower value 1.02 | S. cerevisiae deletion strains, locus YOL006C, strain TOP1, stronger effect = lower value 0.966 | S. cerevisiae deletion strains, locus YOL012C, strain htz1 0.77 | S. cerevisiae deletion strains, locus YOL147C, strain pex11, stronger effect = lower value 1.02 | S. cerevisiae deletion strains, locus YOR001W, strain rrp6, stronger effect = lower value 0.983 | S. cerevisiae deletion strains, locus YOR061W, strain CKA2, stronger effect = lower value 0.992 | S. cerevisiae deletion strains, locus YOR069W, strain VPS5, stronger effect = lower value 0.989 | S. cerevisiae deletion strains, locus YOR070C, strain gyp1, stronger effect = lower value 0.997 | S. cerevisiae deletion strains, locus YOR080W, strain dia2, stronger effect = lower value 1.02 | S. cerevisiae deletion strains, locus YOR083W, strain WHI5, stronger effect = lower value 0.966 | S. cerevisiae deletion strains, locus YOR106W, strain vam3, stronger effect = lower value 1.01 | S. cerevisiae deletion strains, locus YOR136W, strain idh2, stronger effect = lower value 1.02 | S. cerevisiae deletion strains, locus YOR144C, strain elg1, stronger effect = lower value 1.01 | S. cerevisiae deletion strains, locus YOR184W, strain ser1, stronger effect = lower value 1.05 | S. cerevisiae deletion strains, locus YOR231W, strain MKK1, stronger effect = lower value 1.08 | S. cerevisiae deletion strains, locus YOR265W, strain rbl2, stronger effect = lower value 1.02 | S. cerevisiae deletion strains, locus YOR270C, strain vph1, stronger effect = lower value 1.07 | S. cerevisiae deletion strains, locus YOR290C, strain snf2, stronger effect = lower value 1 | S. cerevisiae deletion strains, locus YOR316C, strain cot1, stronger effect = lower value 1.02 | S. cerevisiae deletion strains, locus YPL051W, strain arl3, stronger effect = lower value 1.01 | S. cerevisiae deletion strains, locus YPL055C, strain LGE1, stronger effect = lower value 0.946 | S. cerevisiae deletion strains, locus YPL078C, strain atp4, stronger effect = lower value 1.01 | S. cerevisiae deletion strains, locus YPL106C, strain sse1, stronger effect = lower value 1.03 | S. cerevisiae deletion strains, locus YPL240C, strain hsp82, stronger effect = lower value 1.01 | S. cerevisiae deletion strains, locus YPL241C, strain CIN2, stronger effect = lower value 1.03 | S. cerevisiae deletion strains, locus YPL256C, strain CLN2, stronger effect = lower value 1.06 | S. cerevisiae deletion strains, locus YPR119W, strain clb2, stronger effect = lower value 1.02 | S. cerevisiae deletion strains, locus YPR141C, strain kar3, stronger effect = lower value 1.01 | S. cerevisiae deletion strains, locus YPR163C, strain tif3, stronger effect = lower value 1.02 | S. cerevisiae deletion strains, locus YPR167C, strain met16, stronger effect = lower value 1.02 | S. cerevisiae deletion strains, strain wtn01, stronger effect = lower value 0.995 | S. cerevisiae strains, strain wild type, stronger effect = lower value 0.997

Reference: PubChem BioAssay AID1159580 (chemical genetic matrix, 2015)
